Assay results reported in PubChem BioAssay AID1159580 (chemical genetic matrix, 2015).
Hit rate of the full screen: of about 5,500 compounds, about 2,000 (36%) were called active. Roughly 18% stayed inconclusive and do not appear here. Rule as the data show it: active = normalized growth mostly below about 0.91 (no sharp cut-off); inconclusive = no clear call, values can overlap the other calls; inactive = mostly above about 0.92. Some of the results follow.

Test: chemical genetic growth profiling, strain panel (AID 1159580);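 also: tested at 20 µM; growth read once vehicle control cultures reached saturation at 30 °C; 1 = growth at the plate median or of vehicle wells; lower values mean less growth of the strain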
Details: growth OD

Measured: normalized growth

Cc1cc2cc3c(C)cc(=O)oc3c(C)c2o1
active: S. cerevisiae deletion strains, locus YLR418C, strain cdc73, active compounds read low 0.83 | S. cerevisiae deletion strains, locus YML032C, strain rad52, active compounds read low 0.8 | S. cerevisiae deletion strains, locus YMR125W, strain sto1, active compounds read low 1.11 [resistant] | S. cerevisiae deletion strains, locus YNL248C, strain rpa49, active compounds read low 0.861 | S. cerevisiae deletion strains, locus YNL307C, strain MCK1, active compounds read low 0.905
inactive: S. cerevisiae deletion strains, locus YKL009W, strain mrt4, active compounds read low 0.894 | S. cerevisiae deletion strains, locus YKL068W, active compounds read low 1.01 | S. cerevisiae deletion strains, locus YKL085W, strain MDH1 (second series), active compounds read low 0.992 | S. cerevisiae deletion strains, locus YKL085W, strain MDH1, active compounds read low 0.992 | S. cerevisiae deletion strains, locus YKL160W, strain elf1, active compounds read low 0.951 | S. cerevisiae deletion strains, locus YKL190W, strain CNB1, active compounds read low 0.981 | S. cerevisiae deletion strains, locus YKR001C, strain vps1, active compounds read low 0.916 | S. cerevisiae deletion strains, locus YKR026C, strain gcn3, active compounds read low 0.987 | S. cerevisiae deletion strains, locus YKR091W, strain srl3, active compounds read low 1.01 | S. cerevisiae deletion strains, locus YLL001W, strain dnm1, active compounds read low 0.993 | S. cerevisiae deletion strains, locus YLL026W, active compounds read low 0.981 | S. cerevisiae deletion strains, locus YLL041C, strain sdh2, active compounds read low 1.01 | S. cerevisiae deletion strains, locus YLR027C, strain aat2, active compounds read low 1 | S. cerevisiae deletion strains, locus YLR039C, strain RIC1, active compounds read low 0.927 | S. cerevisiae deletion strains, locus YLR058C, strain SHM2, active compounds read low 0.971 | S. cerevisiae deletion strains, locus YLR102C, strain apc9, active compounds read low 0.994 | S. cerevisiae deletion strains, locus YLR113W, strain HOG1, active compounds read low 1.02 | S. cerevisiae deletion strains, locus YLR221C, strain rsa3, active compounds read low 0.947 | S. cerevisiae deletion strains, locus YLR258W, strain gsy2, active compounds read low 0.956 | S. cerevisiae deletion strains, locus YLR262C, strain YPT6 (second series), active compounds read low 0.994 | S. cerevisiae deletion strains, locus YLR262C, strain YPT6, active compounds read low 0.912 | S. cerevisiae deletion strains, locus YLR268W, strain sec22, active compounds read low 0.898 | S. cerevisiae deletion strains, locus YLR320W, strain mms22, active compounds read low 0.909 | S. cerevisiae deletion strains, locus YLR330W, strain CHS5, active compounds read low 0.984 | S. cerevisiae deletion strains, locus YLR342W, strain FKS1 (second series), active compounds read low 0.915 | S. cerevisiae deletion strains, locus YLR342W, strain FKS1, active compounds read low 0.994 | S. cerevisiae deletion strains, locus YLR357W, strain rsc2, active compounds read low 1.1 | S. cerevisiae deletion strains, locus YLR370C, strain arc18, active compounds read low 0.986 | S. cerevisiae deletion strains, locus YLR371W, strain rom2, active compounds read low 0.99 | S. cerevisiae deletion strains, locus YLR384C, strain iki3, active compounds read low 1 | S. cerevisiae deletion strains, locus YML016C, strain PPZ1, active compounds read low 0.951 | S. cerevisiae deletion strains, locus YML120C, strain ndi1, active compounds read low 0.996 | S. cerevisiae deletion strains, locus YML124C, strain tub3, active compounds read low 0.986 | S. cerevisiae deletion strains, locus YMR058W, strain fet3, active compounds read low 0.945 | S. cerevisiae deletion strains, locus YMR078C, strain ctf18, active compounds read low 0.974 | S. cerevisiae deletion strains, locus YMR129W, active compounds read low 1.02 | S. cerevisiae deletion strains, locus YMR205C, strain PFK2, active compounds read low 1.03 | S. cerevisiae deletion strains, locus YMR223W, strain ubp8, active compounds read low 0.936 | S. cerevisiae deletion strains, locus YMR231W, strain pep5, active compounds read low 1 | S. cerevisiae deletion strains, locus YMR263W, strain SAP30, active compounds read low 0.908 | S. cerevisiae deletion strains, locus YMR307W, strain GAS1, active compounds read low 0.887 | S. cerevisiae deletion strains, locus YNL067W, strain RPL9B, active compounds read low 0.897 | S. cerevisiae deletion strains, locus YNL071W, strain lat1, active compounds read low 0.931 | S. cerevisiae deletion strains, locus YNL128W, strain TEP1, active compounds read low 0.975 | S. cerevisiae deletion strains, locus YNL153C, strain GIM3, active compounds read low 0.918 | S. cerevisiae deletion strains, locus YNL183C, strain NPR1, active compounds read low 0.924 | S. cerevisiae deletion strains, locus YNL209W, strain ssb2, active compounds read low 0.981 | S. cerevisiae deletion strains, locus YNL233W, strain BNI4, active compounds read low 0.885 | S. cerevisiae deletion strains, locus YNL250W, strain rad50, active compounds read low 0.963 | S. cerevisiae deletion strains, locus YNL271C, strain bni1, active compounds read low 0.964 | S. cerevisiae deletion strains, locus YNL298W, strain CLA4, active compounds read low 0.941 | S. cerevisiae deletion strains, locus YNL322C, strain KRE1 (second series), active compounds read low 1 | S. cerevisiae deletion strains, locus YNL322C, strain KRE1, active compounds read low 0.993 | S. cerevisiae deletion strains, locus YNR049C, strain mso1, active compounds read low 1.01 | S. cerevisiae deletion strains, locus YNR052C, strain pop2, active compounds read low 0.98 | S. cerevisiae deletion strains, locus YOL006C, strain TOP1, active compounds read low 0.585 | S. cerevisiae deletion strains, locus YOL012C, strain htz1 0.819 | S. cerevisiae deletion strains, locus YOL147C, strain pex11, active compounds read low 0.986 | S. cerevisiae deletion strains, locus YOR001W, strain rrp6, active compounds read low 0.972 | S. cerevisiae deletion strains, locus YOR061W, strain CKA2, active compounds read low 0.97 | S. cerevisiae deletion strains, locus YOR069W, strain VPS5, active compounds read low 0.974 | S. cerevisiae deletion strains, locus YOR070C, strain gyp1, active compounds read low 0.979 | S. cerevisiae deletion strains, locus YOR080W, strain dia2, active compounds read low 1 | S. cerevisiae deletion strains, locus YOR083W, strain WHI5, active compounds read low 0.941 | S. cerevisiae deletion strains, locus YOR106W, strain vam3, active compounds read low 0.98 | S. cerevisiae deletion strains, locus YOR136W, strain idh2, active compounds read low 0.969 | S. cerevisiae deletion strains, locus YOR144C, strain elg1, active compounds read low 0.979 | S. cerevisiae deletion strains, locus YOR184W, strain ser1, active compounds read low 0.875 | S. cerevisiae deletion strains, locus YOR231W, strain MKK1, active compounds read low 0.926 | S. cerevisiae deletion strains, locus YOR265W, strain rbl2, active compounds read low 0.995 | S. cerevisiae deletion strains, locus YOR270C, strain vph1, active compounds read low 0.872 | S. cerevisiae deletion strains, locus YOR290C, strain snf2, active compounds read low 0.949 | S. cerevisiae deletion strains, locus YOR316C, strain cot1, active compounds read low 0.989 | S. cerevisiae deletion strains, locus YPL051W, strain arl3, active compounds read low 0.982 | S. cerevisiae deletion strains, locus YPL055C, strain LGE1, active compounds read low 0.88 | S. cerevisiae deletion strains, locus YPL078C, strain atp4, active compounds read low 0.976 | S. cerevisiae deletion strains, locus YPL106C, strain sse1, active compounds read low 0.92 | S. cerevisiae deletion strains, locus YPL240C, strain hsp82, active compounds read low 0.994 | S. cerevisiae deletion strains, locus YPL241C, strain CIN2, active compounds read low 0.985 | S. cerevisiae deletion strains, locus YPL256C, strain CLN2, active compounds read low 0.993 | S. cerevisiae deletion strains, locus YPR119W, strain clb2, active compounds read low 0.987 | S. cerevisiae deletion strains, locus YPR141C, strain kar3, active compounds read low 0.996 | S. cerevisiae deletion strains, locus YPR163C, strain tif3, active compounds read low 0.969 | S. cerevisiae deletion strains, locus YPR167C, strain met16, active compounds read low 0.983 | S. cerevisiae deletion strains, strain wtn01, active compounds read low 0.931 | S. cerevisiae strains, strain wild type, active compounds read low 0.964
